Measured values: PubChem BioAssay (Tox21)
Records with an inconclusive call do not appear. Unmarked numbers belong to inactive results. Calls come from the whole dose curve; as a rule, active = well fitted activation curve with a large enough effect in the signal ratio in the repeat runs (not every such curve was filed as active); inconclusive = weak or mixed curves, or effect the other way; inactive = flat fitted curve, though single readings scatter; the % refers to the signal ratio.

assay: qHTS assay to identify small molecule agonists of the endoplasmic reticulum stress response signaling pathway (AID 1159516); settings: ESRE-bla HeLa, ER stress beta-lactamase reporter, 5 h; series mostly up to 61 µM; activation: at the top concentration
Text: National Center for Advancing Translational Sciences [NCATS]
NIH Chemical Genomics Center [NCGC]
U.S. Environmental Protection Agency [EPA]
National Institutes of Environmental Health Sciences [NIEHS]
National Toxicology Program [NTP]
U.S. Food and Drug Administration [FDA]
Endoplasmic Reticulum (ER) plays an important role in cellular signaling, protein folding/maturation, stress response, lipid biosynthesis, calcium storage and release etc. Under stress conditions, proteins in ER misfold or unfold, and leading to the expression of ER stress responsive genes. ER stress has been associated with a variety of pathophysiological conditions such as cancer, inflammation, neurodegenerative diseases, diabetes, ischemic heart disease etc. To identify the compounds that induce ER stress response, an ER stress reporter cell line, CellSensor ESRE-bla HeLa (Life Technologies, Carlsbad, CA) containing a beta-lactamase reporter gene under control of the Endoplasmic reticulum Stress Response Element (ESRE) was used to screen Tox21 10K compound library.
Tox21 Assay Protocol Summary:
ESRE-bla HeLa cells were dispensed at 1,500 cells/6 uL of assay medium per well into black wall/clear-bottom 1536-well plates using a Multidrop Combi (ThermoFisher Scientific, Waltham, MA) dispenser. After the assay plates were incubated at 37 C and 5% CO2 for an overnight, 23 nL of compounds dissolved in DMSO, positive controls or DMSO only was transferred to the assay plate by a Pintool station (Kalypsys, San Diego, CA). The assay plates were incubated at 37 C and 5% CO2 for 5 hr. One uL of LiveBLAzer B/G FRET substrate (Life Technologies) was added using a Flying Reagent Dispenser (Aurora Discovery, San Diego, CA) and the plates were incubated at room temperature for 2 hr. Fluorescence intensity (405 nm excitation, 460 nm and 530 nm emissions) was measured using an Envision plate reader (PerkinElmer, Shelton, CT).
% is set by controls: 0 for no effect and ±100 for the full control effect.

SMILES | activation
CCOCCOCC | -0.013% [at 78.8 µM]
CCCSSCCC | -1.04%
CN(C)CCN(C)CCO | 1.01%
NCC1(Cc2noc(=O)[nH]2)CCCCC1 | 3.42%
CN(C)CCCCl | -1.4% [at 78.8 µM]
C=CCCCC | -0.503% [at 78.8 µM]
O=C(Cl)c1ccccc1[N+](=O)[O-] | -0.686% [at 78.8 µM]
N#Cc1cscn1 | 0.129%
Cc1cccc(Cl)c1 | -0.461%
CN(C)C(C)(C)CO | 0.211%
Cn1c(=O)c2[nH]c(Br)nc2n(C)c1=O | -0.0539%
C/C(=C1\CCOC(=O)S1)N(C=O)Cc1cnc(C)nc1N | 2.9%
CC(C)CCOC(=O)c1ccccc1 | -2.7%
COC(=O)CCCCC(CCSS/C(CCO)=C(\C)N(C=O)Cc1cnc(C)nc1N)SC(C)=O (stereo not given) | -2.32%
CCC(=O)CC | 0.0105%
Nc1nc(-c2ccccc2)c(Br)c(=O)[nH]1 | -3.51%
C/C=C(\C)C(C)=O | -0.169%
O=NN(CCCl)C(=O)NC1CCCCC1 | -3.85%
CCCC(=O)Nc1ccc(OCC(O)CNC(C)C)c(C(C)=O)c1 (stereo not given) | -1.43%
CC(C)COC(=O)c1ccccc1 | 3.62%

SMILES | activation
O=C(O)CCCCCC(=O)O | 0.42% [at 78.8 µM]
OCC1(CO)COCOC1 | 5.83%
CC1CCc2c(N3CCC(O)CC3)c(F)cc3c(=O)c(C(=O)O)cn1c23 (stereo not given) | 0.336%
COc1ccc2c(c1)c1c3n2CCN(C)C3=NCC1 | 5.15%
C=CCSSCCC | -4.09%
c1ccc2cnccc2c1 | 0.594%
Cc1c(NC(=O)c2cccnc2)c(=O)n(-c2ccccc2)n1C | 2.41%
COC(=O)c1cccc(Cl)c1 | 0.14%
CC1=C(C(=O)O)N2C(=O)[C@@H](NC(=O)[C@H](N)C3=CCC=CC3)[C@H]2SC1 | -2.44%
CCCCCC(C)O (stereo not given) | -2.36%
Cn1nnc2c(C(N)=O)ncn2c1=O | 1.45%
COC(=O)/C=C\C(=O)O | -2.14%
OCCN1CCOCC1 | -0.358%
CC1CC(=O)CC(C)(C)C1 (stereo not given) | 6.9%
CCC(C)C(C)=O (stereo not given) | 0.336%
C#CCN[C@@H]1CCc2ccccc21 | 0.339%
CC1c2ccccc2CN1NC(=O)c1ccc(Cl)c(S(N)(=O)=O)c1 (stereo not given) | 2.09%
CC(S)C(C)S (stereo not given) | 3.95% [at 78.8 µM]
CCCCCCCCCCCCCBr | 2.81%
CNCCS(=O)(=O)O | -0.308% [at 78.8 µM]
